Experimental data: PubChem BioAssay (Tox21)
Inconclusive results are not listed. Calls of active or inactive are those of the source. Calls come from the whole dose curve.

molecular target: Thyrotropin receptor (Homo sapiens) (UniProt P16473); experiment: qHTS assay to identify small molecule antagonists of the thyroid stimulating hormone receptor (TSHR) signaling pathway (AID 1259385); conditions: TSHR-HEK293 cAMP HTRF, TSH-stimulated antagonist mode; series mostly up to 92.4 µM; activity change, negative = inhibition: at the top concentration; note: nearly all actives have a fitted effect of over 20% in size
Sequence (P16473 whole entry, looked up): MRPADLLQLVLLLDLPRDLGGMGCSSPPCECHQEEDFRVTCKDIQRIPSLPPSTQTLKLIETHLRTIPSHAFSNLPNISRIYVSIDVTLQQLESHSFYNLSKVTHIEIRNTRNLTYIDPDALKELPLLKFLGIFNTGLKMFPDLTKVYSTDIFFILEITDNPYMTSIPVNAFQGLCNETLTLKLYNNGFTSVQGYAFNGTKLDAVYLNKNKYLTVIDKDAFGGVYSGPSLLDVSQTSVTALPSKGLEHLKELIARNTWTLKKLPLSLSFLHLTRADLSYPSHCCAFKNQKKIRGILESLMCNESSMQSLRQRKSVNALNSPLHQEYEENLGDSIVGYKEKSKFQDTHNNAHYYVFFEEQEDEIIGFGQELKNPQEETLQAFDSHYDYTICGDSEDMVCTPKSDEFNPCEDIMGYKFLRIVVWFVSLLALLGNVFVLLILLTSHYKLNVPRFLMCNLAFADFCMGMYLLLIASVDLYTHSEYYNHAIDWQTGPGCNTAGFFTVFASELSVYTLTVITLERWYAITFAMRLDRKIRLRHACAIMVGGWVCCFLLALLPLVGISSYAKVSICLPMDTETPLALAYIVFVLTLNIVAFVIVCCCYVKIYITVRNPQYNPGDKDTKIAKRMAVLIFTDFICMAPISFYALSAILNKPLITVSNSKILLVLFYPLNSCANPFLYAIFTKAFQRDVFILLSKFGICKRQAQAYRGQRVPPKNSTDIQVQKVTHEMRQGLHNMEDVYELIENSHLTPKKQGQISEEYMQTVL
From the text: U.S. Tox21 Program National Center for Advancing Translational Sciences [NCATS] NIH Chemical Genomics Center [NCGC] U.S. Environmental Protection Agency [EPA] National Institutes of Environmental Health Sciences [NIEHS] National Toxicology Program [NTP] U.S. Food and Drug Administration [FDA] Tox21 Assay Overview: TSHR is the receptor for thyrotropin (thyroid stimulating hormone or TSH), a member of the glycoprotein hormone family. TSH is released by the anterior pituitary gland and is the main regulator of thyroid gland growth and development. Upon binding circulating thyrotropin, a G-protein signal cascade activates adenylyl cyclase and […] cAMP concentration is increased. cAMP is a key second messenger involved extensively in cellular signal transduction pathways associated with the majority of G-protein coupled receptors (GPCRs). The activation of these GPCRs by neurotransmitters, lipids, nucleotides, peptides and hormones results in the activation or the inhibition of plasma membrane-bound adenylate cyclase through heterotrimeric G-proteins. A cell-based TSHR assay can be used to screen chemical compounds that modulate TSHR either in agonist or antagonist mode.
Tox21 Assay Protocol Summary: TSHR-Hek293 cells were dispensed at 800 cells/4uL/well in 1536-well white plates using a Multidrop dispenser. After the assay plates were incubated at a 37C/5% CO2 incubator for 18 hrs, 23 nL of compounds dissolved in DMSO, positive controls or DMSO only was transferred to the assay plate by a pin tool, followed by 1 ul medium containing Ro20-1724. For the antagonist mode screening, 1 uL of TSH was added on the top of the cell/compound mixtures to achieve a final agonist concentration of 1.5 ng/mL. After 30 min of incubation at room temperature, 2.5 ul/well of cAMP-d2 and 2.5 ul/well of anti-cAMP-cryptate were added respectively into the assay plates using a Flying Reagent Dispenser. The plates were incubated at room temperature for 1 hr. The fluorescence intensity in the plates was measured using an Envision plate reader. Each test compound was measured at 15 concentrations and in triplicates.
% is set by controls: 0 for no effect and ±100 for the full control effect.

| Structure (SMILES) | activity change, negative = inhibition | outcome |
| --- | --- | --- |
| O=c1[nH]c2ccccc2o1 | 3.19% (inactive) |  |
| ClCCCCCCCl | -1.12% (inactive) |  |
| CCC(CC)(CNC(=O)CCCO)c1cccc(OC)c1 | -0.232% [at 42.5 µM] (inactive) |  |
| O=C(O)C(Br)(Br)Br | 6.45% (inactive) |  |
| COC[C@@H](NC(C)=O)C(=O)NCc1ccccc1 | -0.387% [at 42.5 µM] (inactive) |  |
| CCSC(=O)Cl | 0.832% (inactive) |  |
| CCCCCCC1CCOC1=O (stereo not given) | 0.925% (inactive) |  |
| ClCCN1CCCC1 | 3.53% [at 42.5 µM] (inactive) |  |
| ClC(Cl)(Cl)Cl | 0.18% (inactive) |  |
| C[N+]1(C)CCCCC1 | 1.24% (inactive) |  |
| COc1ccccc1OC | -1.03% (inactive) |  |
| C/C(=N\NC(=O)Nc1cc(F)cc(F)c1)c1ncccc1C(=O)O | 0.0092% (inactive) |  |
| C[C@]12C=CC(=O)C=C1CC[C@@H]1[C@@H]2CC[C@@]2(C)[C@H]1CC[C@]2(C)O | -0.27% [at 42.5 µM] (inactive) |  |
| C=C1C[C@@H]2[C@H](CC[C@]3(C)C(=O)CC[C@@H]23)[C@@]2(C)C=CC(=O)C=C12 | -4.63% [at 42.5 µM] (inactive) |  |
| O=C(NC(=O)c1c(F)cccc1F)Nc1cc(Cl)c(F)c(Cl)c1F | -3.08% (inactive) |  |
| CCNc1nc(NCC)nc(SC)n1 | 2.7% (inactive) |  |
| Cc1ccc(S(=O)(=O)N[C@@H](CCCCN)C(=O)CCl)cc1 | 5.61% [at 42.5 µM] (inactive) |  |
| CN(C)CCN(C)C | -1.38% (inactive) |  |
| Cc1cc(OC(=O)N(C)C)nn1C(=O)N(C)C | -0.0858% (inactive) |  |
| CC(C)(C)NC[C@H](O)c1ccc(O)cc1Cl | 1.62% [at 42.5 µM] (inactive) |  |

| Structure (SMILES) | activity change, negative = inhibition | outcome |
| --- | --- | --- |
| CCN(CCO)CCO | 2.49% (inactive) |  |
| C[C@@H](N)[C@@H](O)c1ccccc1 | 0.992% [at 42.5 µM] (inactive) |  |
| O=C(O)C(F)(F)C(F)(F)C(F)(F)C(F)(F)C(F)(F)C(F)(F)F | 0.055% (inactive) |  |
| NNC(N)=O | -5.07% (inactive) |  |
| CNC(=O)Oc1cc(C)c(N(C)C)c(C)c1 | -4.49% (inactive) |  |
| C=CC1(C)OC(=O)N(c2cc(Cl)cc(Cl)c2)C1=O (stereo not given) |  | inactive |
| CC(C)(C)C(=O)C(Cl)Cl | 0.454% (inactive) |  |
| CC(Cl)(Cl)Cl | -0.243% (inactive) |  |
| CCCN1CCC[C@@H]2Cc3nc(N)ncc3C[C@H]21 | -0.728% [at 42.5 µM] (inactive) |  |
| CON(C)C(=O)Nc1ccc(Br)cc1 | 2.74% (inactive) |  |
| Cc1ccc(-c2nc3ccc(C)cn3c2CC(=O)N(C)C)cc1 | -0.0837% [at 42.5 µM] (inactive) |  |
| CC(Cc1ccccc1)NCCn1cnc2c1c(=O)n(C)c(=O)n2C (stereo not given) | -0.383% (inactive) |  |
| NC(=O)OCCCc1ccccc1 | -0.251% [at 42.5 µM] (inactive) |  |
| O=P(O)(O)CN(CP(=O)(O)O)CP(=O)(O)O |  | inactive |
| CCCCOC(C)=O | 4.61% (inactive) |  |
| CS(=O)(=O)Cl | 0.262% (inactive) |  |
| COP(=O)(O)OC | 0.375% (inactive) |  |
| NCCOS(=O)(=O)O | 0.0112% (inactive) |  |
| CCC(=O)c1ccc(Cl)cc1 | -1.07% (inactive) |  |
| O=C(Cl)CCl | 0.393% (inactive) |  |
